High-throughput results from PubChem BioAssay.
RORgamma inh: inhibitors of mouse ROR gamma transcriptional activity | P51450 | Drosophila S2 Gal4-RORgamma UAS-luciferase reporter, 20 h | Potency, µM (doses to about 53.6 µM), for the others: top-dose activity change, negative = inhibition, most hits filed as inhibitors | 310,000 compounds, 5.4% hits | AID 2551; note: nearly all actives have a fitted effect of over 60% in size
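Stable Schneider cell line, Gal4 DNA-binding domain fused to ROR gamma, UAS-luciferase. Cmpd 1 hr RT → CuSO4 700 uM final → 20 hr RT → luciferase reagent 10 min → luminescence.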
VP16 counter: inhibits Gal4-VP16 luciferase reporter, ROR gamma counter-screen; Potency, µM (highest dose often 53.6 µM), without a hit: at the top dose activity, negative = inhibition, usual class: inhibitors; 310,000 compounds, 3.5% hits; Drosophila S2 Gal4-VP16 UAS-luciferase, luminescence, 20 h;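 note: Gal4-VP16 expression switched on by copper sulfate through the metallothionein promoter; nearly all actives have a fitted effect of over 50% in size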
ALDH1A1 inh: ALDH1A1 (human) enzyme inhibition; AID 1030; Purified ALDH1A1, NADH fluorescence, propionaldehyde substrate; 220,000 compounds, 7.3% hits; P00352; Potency, µM (titrated, usually from 75.3 µM), for the others: at the highest dose activity, negative = inhibition, most hits filed as inhibitors; active = well fitted inhibition curve with a large enough effect, not every such curve was filed as active; inconclusive = small, poorly fitted or top-dose-only effect, or another doubt; inactive = no such curve, though single readings can be large or run the other way;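 note: plate controls were no enzyme wells and a reference inhibitor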
PLK1 PBD block: blocks phosphopeptide binding to human PLK1 polo-box domain; P53350; Plk1 PBD binding of FITC phosphopeptide, fluorescence polarization; Potency, µM, inactives show max response, negative = inhibition, actives largely listed as inhibitors; 360,000 compounds, 2.8% hits; AID 720504; note: series mostly up to about 57 µM; nearly all actives have a fitted effect of over 65% in size
Target sequence (P53350 whole entry, looked up, the tested form may be a part): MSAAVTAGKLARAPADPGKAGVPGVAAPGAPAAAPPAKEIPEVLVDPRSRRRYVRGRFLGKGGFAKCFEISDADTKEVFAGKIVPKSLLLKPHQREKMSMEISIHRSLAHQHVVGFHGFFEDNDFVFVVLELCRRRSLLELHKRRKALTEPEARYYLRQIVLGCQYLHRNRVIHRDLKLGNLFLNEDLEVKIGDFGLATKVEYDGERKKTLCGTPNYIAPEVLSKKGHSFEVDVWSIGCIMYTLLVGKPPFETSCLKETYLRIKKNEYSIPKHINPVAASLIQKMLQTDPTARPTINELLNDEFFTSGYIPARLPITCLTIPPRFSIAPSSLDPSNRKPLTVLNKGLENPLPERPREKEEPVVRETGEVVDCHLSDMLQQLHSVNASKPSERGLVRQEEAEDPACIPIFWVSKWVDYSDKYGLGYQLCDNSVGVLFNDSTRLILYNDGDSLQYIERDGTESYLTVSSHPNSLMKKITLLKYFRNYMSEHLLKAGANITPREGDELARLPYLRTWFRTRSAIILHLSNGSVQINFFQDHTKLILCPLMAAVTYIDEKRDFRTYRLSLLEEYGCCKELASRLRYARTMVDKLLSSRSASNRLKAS
Sfp PPTase inh: Sfp phosphopantetheinyl transferase inhibition; AID 1490; Biochemical Sfp PPTase activity, qHTS; Potency, µM, for inactives: largest response in the series, negative = inhibition, hits mostly inhibitors; 310,000 compounds, 3.5% hits; Q9F4F7;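 note: the enzyme is Sfp with the accession as filed and its product quenches rhodamine fluorescence; 0% = enzyme reaction without inhibitor and -100% = no enzyme wells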
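Buffer: 50 mM Hepes-Na pH 7.6, 10 mM MgCl2, 0.01% Nonidet P-40, 0.01% BSA. Enzyme 15 nM, pre-exposed to compound 15 min; substrates then added and fluorescence change tracked over 30 min.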
Starred values were filed as active, the others as inactive; [ ] = remark or other dose. Hits are enriched below; roughly 12% of the tested compounds scored in any of these assays. Unless noted, calls come from the whole dose curve; as a rule, active = well fitted curve in the direction sought with a large enough effect; inconclusive = small, poorly fitted or top-dose-only effect, or another doubt; inactive = no such curve, though single readings can be large; an effect the other way counts as inactive or inconclusive. Unless noted, % is set by controls: 0 for no effect and ±100 for the full control effect; potency is the fitted concentration of half-maximal effect.

COc1ccc(C(=O)NC2CCCc3c2cnn3-c2ccccc2F)cc1OC (stereo unspecified) was read as RORgamma inh inconclusive, VP16 counter 2.51µM*, PLK1 PBD block 1.4% and Sfp PPTase inh 19.1%.
For O=C(CCN1CCN(S(=O)(=O)c2ccc(Br)cc2)CC1)Nc1ccccc1F the results were RORgamma inh 7.1%, VP16 counter -5.1%, ALDH1A1 inh inconclusive, PLK1 PBD block -22.9% and Sfp PPTase inh 17.4%.
Screening C=C(C)C1Cc2c(C)nn(-c3ccccc3)c2C1 (stereo unspecified) returned RORgamma inh -13.6%, VP16 counter 4.5%, ALDH1A1 inh -8.3%, PLK1 PBD block -1.3% and Sfp PPTase inh -3.7%.
Screening OCCCc1n[nH]c(=S)n1-c1ccccc1 returned RORgamma inh 0.6%, VP16 counter -0.6%, ALDH1A1 inh inconclusive, PLK1 PBD block -4.4% and Sfp PPTase inh -1.0%.
CCOC(=O)c1sc(NC(=O)CNC(=O)Cn2cnc3sc(C)c(C)c3c2=O)nc1C was read as RORgamma inh -13.2%, VP16 counter 10.3%, ALDH1A1 inh 1.2%, PLK1 PBD block 0.6% and Sfp PPTase inh -8.3%.
CC/C(C)=N/Nc1cccc([N+](=O)[O-])c1 was read as RORgamma inh 22.9%, VP16 counter -2.1%, ALDH1A1 inh 0.1%, PLK1 PBD block -20.0% and Sfp PPTase inh 21.7%.
O=C(O)/C=C/C(=O)NCc1ccccc1 was read as RORgamma inh -22.8%, VP16 counter 3.1%, ALDH1A1 inh inconclusive, PLK1 PBD block 6.1% and Sfp PPTase inh 2.3%.
For N#Cc1ccc(CN2CC[C@@]3(CCCN(C(=O)c4cnccn4)C3)C2)cc1 the results were RORgamma inh -18.9%, VP16 counter -2.5%, ALDH1A1 inh 2.1% and Sfp PPTase inh 27.0%.
For O=C(c1ccncc1)N1CCC[C@@]2(CCN(c3ccccc3)C2)C1 the results were RORgamma inh 27.7%, VP16 counter 24.2%, ALDH1A1 inh inconclusive and Sfp PPTase inh 6.0%.
Screening CC(C)(C)c1ccc(-n2ncc3c2CCCC3NC(=O)CN2CCOC2=O)cc1 (stereo unspecified) returned RORgamma inh -2.6%, VP16 counter 12.6µM*, PLK1 PBD block -9.7% and Sfp PPTase inh 16.4%.
CC1(C)CC(=O)C(=Cc2cn(-c3ccccc3)nc2-c2ccc(Cl)cc2)C(=O)C1 was read as RORgamma inh 27.2%, VP16 counter 7.6%, ALDH1A1 inh inconclusive, PLK1 PBD block 1.19µM* and Sfp PPTase inh 89.1µM*.
`O=C(N/N=C/c1c[nH]c2ccccc12)c1cccc(O)c1` gave RORgamma inh 4.9%, VP16 counter 16.2%, PLK1 PBD block 7.8% and Sfp PPTase inh 14.4%.
`CC(C)CCn1c(COc2ccccc2)nn(CCC#N)c1=S` gave RORgamma inh 17.8%, VP16 counter -8.1%, PLK1 PBD block -2.3% and Sfp PPTase inh 1.0%.
For CN(C)/C=C(\C(=O)c1cccc(Cl)c1)c1nnnn1-c1ccccc1 the results were RORgamma inh 14.1µM*, VP16 counter inconclusive, PLK1 PBD block -3.5% and Sfp PPTase inh 8.8%.
For OC(CNCC(c1ccc(Cl)cc1Cl)c1c[nH]c2ccccc12)c1ccccc1 (stereo unspecified) the results were RORgamma inh inconclusive, VP16 counter -26.2%, ALDH1A1 inh 3.9%, PLK1 PBD block -3.0% and Sfp PPTase inh 50.1µM*.
`COCCNc1nc(CSc2ccccc2)nc2sc(C)c(C)c12` gave RORgamma inh 11.2µM*, VP16 counter inconclusive, ALDH1A1 inh inconclusive, PLK1 PBD block -12.4% and Sfp PPTase inh -9.6%.
`Cc1cccc(-c2nnc(SCC(=O)Nc3cc(C)on3)n2C)c1` gave RORgamma inh -16.9%, VP16 counter 1.5%, PLK1 PBD block -10.4% and Sfp PPTase inh -2.0%.
Screening O=C(N/N=C/C=C/c1ccccc1)c1ccncc1 returned RORgamma inh 2.82µM*, VP16 counter 7.08µM*, ALDH1A1 inh 2.3%, PLK1 PBD block inconclusive and Sfp PPTase inh 27.9%.
Screening CC(=O)/C(=C\c1ccccc1F)C(=O)c1ccccc1 returned ALDH1A1 inh 1.0%[13.5 µM].
CC(=O)N1CCN(c2ccc(NCc3ccccc3)cc2)CC1 was read as RORgamma inh 23.3%, VP16 counter 10.6%, ALDH1A1 inh -10.4%, PLK1 PBD block 0.7% and Sfp PPTase inh 44.7µM*.
Screening COC(=O)N1C(C2CC2)=Cc2ccccc2C1CC(C)=O (stereo unspecified) returned RORgamma inh -13.8%, VP16 counter -10.7%, ALDH1A1 inh 2.4% and Sfp PPTase inh -1.2%.
For CCC(Sc1ncccc1C(=O)O)C(=O)N1CCOCC1 (stereo unspecified) the results were RORgamma inh 6.1%, VP16 counter -3.9%, ALDH1A1 inh -0.2%, PLK1 PBD block -11.0% and Sfp PPTase inh 50.1µM*.
COc1ccccc1Cc1c(C(C)(C)C)nc2c3ccccc3ccn12 was read as PLK1 PBD block -13.3%.
CS(=O)(=O)c1ncc(Cl)c(C(=O)Nc2ccc(OC(F)F)cc2)n1 was read as RORgamma inh 3.55µM*, VP16 counter 1.26µM*, PLK1 PBD block 23.8µM* and Sfp PPTase inh inconclusive.
Screening O=C(NCc1cccnc1)c1ccc(Cl)c(S(=O)(=O)N2CCCCCC2)c1 returned RORgamma inh 23.8%, VP16 counter -5.1%, ALDH1A1 inh -6.2%, PLK1 PBD block 26.7µM* and Sfp PPTase inh -9.4%.
For CC(C)OC(=O)c1nnn(-c2nonc2N)c1CSc1ccccn1 the results were RORgamma inh 0.8%, VP16 counter 7.8%, ALDH1A1 inh 2.24µM*, PLK1 PBD block -23.4% and Sfp PPTase inh -21.5%.
For O=C(NC1CCCCC1)N(Cc1nc2ccccc2c(=O)[nH]1)C1CCCCC1 the results were RORgamma inh 0.2%, VP16 counter -7.7%, ALDH1A1 inh inconclusive, PLK1 PBD block -1.6% and Sfp PPTase inh -25.3%.
Screening COc1ccc(-c2nc(CS(=O)CC(=O)NC3CCCC3)c(C)o2)cc1 (stereo unspecified) returned RORgamma inh 0.3%, VP16 counter 4.7%, PLK1 PBD block 26.7µM* and Sfp PPTase inh 13.3%.
Screening C[C@@H]1CN([C@@H](C)CO)C(=O)CCCn2nncc2CO[C@H]1CN(C)S(=O)(=O)c1cccs1 returned PLK1 PBD block -12.7%.
`COC(=O)c1ccc(C(NC(=O)OCc2ccccc2)/C(C)=C/[C@@H](C)C(=O)NCCO)cc1` (stereo partly specified) gave RORgamma inh 38.1%, VP16 counter -2.0%, ALDH1A1 inh inconclusive and Sfp PPTase inh 0.8%.
Screening C/C(=N\NC(=O)Cc1ccc(Cl)cc1)c1ccccc1O returned RORgamma inh 0.282µM*, VP16 counter 0.316µM*, PLK1 PBD block -6.6% and Sfp PPTase inh 10.8%.
`COc1ccc(S(=O)(=O)N(Cc2cccnc2)Cc2cc3ccccc3[nH]c2=O)cc1` gave RORgamma inh 16.9%, VP16 counter -3.9%, PLK1 PBD block 26.7µM* and Sfp PPTase inh 25.8%.
CC1(C)CC(=O)C(=CN2CCOCC2)C(=O)C1 was read as RORgamma inh 21.7%, VP16 counter 11.8%, ALDH1A1 inh 10µM*, PLK1 PBD block -16.8% and Sfp PPTase inh -30.4%.
